High-throughput results as filed in PubChem BioAssay.
Shown are actives, neighbours in structure and some others; about 3.1% of the full set was active somewhere.
RAD54 inh: inhibitors of human RAD54 branch migration, primary screen, biochemical, fluorescence, single point. AID 602329, 2012. inhibition, % at 10.4 µM. RAD54 Holliday junction branch migration, FAM/BHQ fluorescence. actives 0.14% (n = 360,000);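 active = mean normalized replicate activity at least 40 and at least half of replicates scoring 40 or more; inconclusive = only one of the two criteria met; inactive = mean below 40 and under half of replicates reaching 40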;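 also: 0% = median of neutral control wells and 100% = median of positive control wells; inhibitors cause a drop in the FAM fluorescence signal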
Target sequence (Q92698 whole entry, looked up): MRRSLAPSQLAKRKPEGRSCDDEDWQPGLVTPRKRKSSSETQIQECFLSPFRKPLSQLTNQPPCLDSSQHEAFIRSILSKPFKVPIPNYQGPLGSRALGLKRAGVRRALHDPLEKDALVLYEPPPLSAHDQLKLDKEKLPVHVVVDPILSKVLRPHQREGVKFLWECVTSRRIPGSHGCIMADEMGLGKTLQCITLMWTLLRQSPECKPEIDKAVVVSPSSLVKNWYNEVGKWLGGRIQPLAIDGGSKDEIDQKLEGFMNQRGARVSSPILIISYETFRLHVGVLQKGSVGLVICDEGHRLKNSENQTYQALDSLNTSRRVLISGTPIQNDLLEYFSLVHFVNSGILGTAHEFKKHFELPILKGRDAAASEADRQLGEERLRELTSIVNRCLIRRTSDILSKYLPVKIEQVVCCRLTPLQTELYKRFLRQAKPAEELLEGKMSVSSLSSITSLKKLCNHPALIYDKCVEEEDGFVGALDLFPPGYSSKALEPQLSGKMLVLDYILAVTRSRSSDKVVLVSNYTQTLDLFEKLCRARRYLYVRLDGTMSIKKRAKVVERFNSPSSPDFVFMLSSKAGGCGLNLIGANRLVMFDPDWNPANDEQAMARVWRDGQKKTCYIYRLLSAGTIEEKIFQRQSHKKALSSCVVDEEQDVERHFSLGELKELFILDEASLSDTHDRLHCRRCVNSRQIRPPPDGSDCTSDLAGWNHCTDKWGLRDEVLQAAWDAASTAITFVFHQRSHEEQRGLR
INS-1E GSIS act: GLuc luminescence reporter in INS-1E cells, primary screen for activators of glucose-dependent secretion of insulin | INS-1E GLuc reporter insulin secretion, 2-3 h | activation, % at 16.6 µM | actives 0.61% (n = 370,000) | AID 743287, 2014;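 active = lowest replicate activation of at least 40%, so every replicate reaches that level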;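 also: 0% = median of neutral control wells and 100% = median of IBMX positive control wells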
DENV2 CPE rescue: inhibitors of DENV2 cytopathic effect, primary screen, cell-based, plate reader, single concentration; DENV2-infected cells, cytopathic effect rescue; CPE inhibition, % at 9.99 µM; actives 1.7% (n = 350,000); AID 651640, 2012; in the data active = CPE inhibition above about 20%, passing the limit was not always enough; inconclusive = no clear call, values can overlap the other calls; tested in BHK-21 cells;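 also: 0% = median of neutral control wells and 100% = median of positive control wells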
dFosB activator: activators of delta FosB homodimer, primary screen, biochemical, fluorescence polarization, TAMRA-CDK5 oligo, single point | Protein FosB (Mus musculus), P13346 | purified delta FosB; percent of positive-control signal above neutral wells | activation, % at 25 µM | actives 0.99% (n = 340,000) | AID 493131, 2011;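 active = mean activation above about 17%, with every replicate also reaching it, limit read from the data, passing the limit was not always enough; inconclusive = only one of the two conditions met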
MLL AF4-AF9 inh: inhibitors of AF4 peptide binding to AF9, primary screen, biochemical, AlphaScreen, biotin-AF4 peptide, FLAG-AF9, single point; Protein AF-9 (Homo sapiens), P42568; inhibition, % at 10 µM; actives 0.47% (n = 350,000); AID 651704, 2012;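 active = every replicate reaching a set inhibition limit, whatever the replicate mean, cut at about 25% in these data; inconclusive = mean inhibition reaches that limit but some replicates miss it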;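 also: 0% = plate neutral control median and 100% = total signal loss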
RAD52 anneal inh: RAD52 DNA annealing inhibitors, primary screen, biochemical, FRET, single point, set 2; DNA repair protein RAD52 homolog (Homo sapiens), P43351; recombinant RAD52 DNA annealing, FRET fluorescence; inhibition, % at 18.7 µM; actives 0.46% (n = 360,000);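 active = every replicate showing at least 50% inhibition; inconclusive = mean inhibition at least 50% but not in every replicate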
Rad54 DNA ctr: DNA binding of candidate compounds, dose response, artefact control for RAD54 inhibitor project, biochemical, fluorescence polarization, cherry-pick | shares compounds with RAD54 inh | Acridine orange-DNA displacement, 20 min | AC50, µM (series often up to 35 µM), without a hit: top-dose activity change, negative = DNA binding | actives 8% (n = 460) | AID 651673, 2012;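 active = signal drop giving an AC50 within twice the top valid tested concentration of each sample, actives reach about 35 µM in these data; inactive = activity opposite to expected, plus the rest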;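 also: polarization loss reports compound binding to salmon sperm DNA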
* = called active by the depositor; ? = inconclusive; · = no result given.

SMILES	RAD54 inh	INS-1E GSIS act	DENV2 CPE rescue	dFosB activator	MLL AF4-AF9 inh	RAD52 anneal inh	Rad54 DNA ctr
COc1ccc(CCNC(=O)COC(=O)c2ccco2)cc1OC	-18.7	·	·	0.5	·	·	·
COc1cccc(-c2nc(NCCN3CCOCC3)c3ccccc3n2)c1O	109.4*	·	·	4.9	·	·	-4.3%
CCS(=O)(=O)N1CC2(CN(C(=O)CN3CCOCC3)[C@@H](CO)c3c2c2ccc(OC)cc2n3C)C1	·	23.0	-15.2	·	0.1	12.5	·
O=C(C[C@H]1CC[C@@H]2[C@H](COC[C@H](O)CN2Cc2cc(F)ccc2F)O1)NCc1ccccc1	-6.9	13.8	-9.5	·	0.3	-2.9	·
COc1ccc(C(=O)Nc2ccc3nc(N4CCN(C)CC4)cc(C)c3c2)c(OC)c1	51.0*	36.6	-1.1	-7.2	-11.1	31.4	6.9%
Cc1ccc(NC(=O)c2ccc(-n3cccn3)c([N+](=O)[O-])c2)cc1	1.8	·	·	-7.7	·	·	·
CCN(CC)CCNc1ccc(CO)c2oc3ccccc3c(=O)c12	80.2*	·	-10.9	·	3.3	47.5	-23.0%
CCCCN(C)CCNC(=S)Nc1ccc2nc(N3CCN(CC)CC3)cc(C)c2c1	81.2*	-0.3	2.1	?	12.7	95.3*	8.7%
COc1ccc(OC)c2cc3ccccc3cc12	-16.7	0.6	-2.6	-10.1	-8.7	-382.7	·
CN1CCN(CCNC(=O)c2cc3c(=O)n(C)c4ccccc4c3n2C)CC1	63.6*	-10.6	-4.7	-21.5	-2.7	19.5	0.4%
Cc1ccc(S(=O)(=O)CCSc2ccc(C(F)(F)F)cn2)cc1	?	·	0.9	·	-3.0	-16.9	-1.9%
CCn1c(=N)c(C(=O)NC)cc2c(=O)n3cccc(C)c3nc21	?	·	·	9.1	-4.6	·	0.0%
COc1ccc2nc(-c3ccc(N)cc3)[nH]c2c1	77.2*	·	·	1.9	·	·	-4.9%
CCOC(=O)c1c(NC(=O)c2ccc(S(=O)(=O)N3CCOCC3)cc2)sc2c1CCN(C(C)C)C2	79.1*	-5.2	-5.5	-13.4	4.7	-241.5	-10.5%
COC(=O)C[C@H]1CC[C@@H]2[C@@H](COc3ccc(NC(=O)c4cnccn4)cc3C(=O)N2C)O1	-1.5	-3.7	0.3	·	·	·	·
COc1ccc(Br)cc1CN(C)CC(=O)NCCc1ccc(S(N)(=O)=O)cc1	6.1	3.1	-0.1	-14.2	3.4	-13.1	·
CCC(=O)Nc1ccc2c(c1)C(=O)N(C)C[C@@H](OC)[C@@H](C)CN(Cc1ccccc1)[C@H](C)CO2	-2.3	-1.5	4.7	·	1.4	4.1	·
Cc1ccc2[nH]c(=O)c3cc(C(=O)NCCN4CCN(C)CC4)sc3c2c1	57.3*	8.4	0.7	-68.4	2.6	26.1	-13.3%
COc1ccc(CN(C)C[C@@H]2OCCCC[C@H](C)Oc3ccc(NC(=O)Nc4ccc5c(c4)OCO5)cc3C(=O)N([C@@H](C)CO)C[C@@H]2C)cc1	8.6	-44.9	7.2	·	22.2	34.1	·
O=C(Cc1ccc2c(c1)OCCO2)N1CCN(S(=O)(=O)c2ccccc2C(F)(F)F)CC1	-12.1	-8.2	0.8	-0.9	14.6	-19.3	·
C[C@@H]1CCCCO[C@H](CN(C)Cc2ccncc2)[C@@H](C)CN([C@@H](C)CO)C(=O)c2cc(NC(=O)Nc3cccc4ccccc34)ccc2O1	-5.2	-9.3	3.7	·	3.6	28.0	·
Oc1ccccc1-c1nc(NCCN2CCOCC2)c2ccccc2n1	?	7.1	·	-0.3	·	·	9.7%
NC(=O)C1CCN(c2nc(-c3cccnc3)cs2)CC1	59.7*	3.2	15.2	32.7*	-5.1	10.9	13.6%
O=C(Nc1ccc(F)cc1)N1CCCCN2[C@@H](CO)[C@H](c3ccc(C4=CCCCC4)cc3)[C@@H]2C1	10.8	-24.2	2.9	·	12.4	-11.6	·
Cc1cccc2c1-c1sc(C(=O)NCCCN3CCCC(C)C3)cc1CO2 (stereo not drawn)	53.6*	20.5	-4.6	6.2	7.0	42.9	2.1%
Cc1ccc(CNC(=O)OC2CC3CC2[C@H]2CCCCN2C3=O)cc1 (stereo partly drawn)	·	33.4	-0.7	·	-1.8	-5.3	·
